High-throughput results from PubChem.
Gal4-VP16 FLuc – counter-screen for ROR gamma inhibitors: Gal4-VP16 reporter; Drosophila S2 Gal4-VP16 UAS-luciferase, luminescence, 20 h; Potency, µM (series often up to 53.6 µM), inactives show at the highest dose activity, negative = inhibition, hits mostly inhibitors; 310,000 tested, 3.5% active;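 further: Gal4-VP16 expression switched on by copper sulfate through the metallothionein promoter; on the % scale 0 is the no-effect control and ±100 the full control effect; nearly all actives have a fitted effect of over 50% in size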
GLP1R cytotox – cytotoxic in the GLP-1 receptor inverse agonist counter-screen; HEK293 cAMP-luciferase reporter cells, luminescence, 24 h; Potency, µM (top dose mostly 38.3 µM), inactives show at the highest dose activity change, negative = inhibition, most hits filed as inhibitors; 410,000 tested, 0.13% active;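 further: loss of luciferase light is scored as toxicity; on the % scale 0 is the no-effect control and ±100 the full control effect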
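Seeding density was 200 cells/uL; after overnight-length (12 h) culture, 23 nL compounds went on for 24 h at 37 °C. Readout used a luciferase detection reagent, luminescence taken after 12 min at room temperature.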
GLP1R ag – activates the human GLP-1 receptor. P43220. HEK293 GLP-1R CRE-luciferase, luminescence, 4-6 h; cells express a hypersensitive GLP-1R form. Potency, µM (top dose mostly 45.6 µM), without a hit: at the top dose activation, actives largely listed as activators. 380,000 tested, 0.007% active. AID 624172; further: % of control where 0% means no effect
RORgamma inh – ROR gamma (mouse) transcription inhibition. P51450. Drosophila S2 Gal4-RORgamma UAS-luciferase reporter, 20 h. Potency, µM (series often up to 53.6 µM), inactives show top-dose activity change, negative = inhibition, actives largely listed as inhibitors. 310,000 tested, 5.4% active. AID 2551; further: on the % scale 0 is the no-effect control and ±100 the full control effect; nearly all actives have a fitted effect of over 60% in size
Target sequence (P51450 whole entry, looked up, the tested form may be a part): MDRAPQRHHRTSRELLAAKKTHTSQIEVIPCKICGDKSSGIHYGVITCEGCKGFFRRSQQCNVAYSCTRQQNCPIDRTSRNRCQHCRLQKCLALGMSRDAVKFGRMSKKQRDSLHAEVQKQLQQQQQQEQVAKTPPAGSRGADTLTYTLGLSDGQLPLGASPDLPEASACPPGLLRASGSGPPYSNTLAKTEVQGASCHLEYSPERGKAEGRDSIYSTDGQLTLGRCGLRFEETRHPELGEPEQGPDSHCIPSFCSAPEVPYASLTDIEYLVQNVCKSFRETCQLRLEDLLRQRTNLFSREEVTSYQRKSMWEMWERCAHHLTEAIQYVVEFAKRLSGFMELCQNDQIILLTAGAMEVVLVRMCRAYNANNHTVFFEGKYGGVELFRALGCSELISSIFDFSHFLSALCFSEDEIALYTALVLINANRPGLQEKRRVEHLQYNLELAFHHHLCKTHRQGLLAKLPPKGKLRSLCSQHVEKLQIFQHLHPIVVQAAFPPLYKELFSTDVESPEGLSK
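Luminescence from a UAS-regulated Photinus luciferase reporter in stably transfected Drosophila Schneider cells is measured; decreased signal marks ROR gamma inhibition. Fusion expression is induced by 700 uM copper sulfate for 20 hr.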
GLP-1R inv ag – GLP-1 receptor (human) inverse agonism; P43220; HEK293 GLP-1R CRE-luciferase, luminescence, 24 h; GLP-1R form is constitutively active; Potency, µM (doses to about 38.3 µM), inactives show at the top dose activity change, negative = inhibition, most hits filed as inhibitors; 410,000 tested, 1.6% active; further: on the % scale 0 is the no-effect control and ±100 the full control effect; nearly all actives have a fitted effect of over 55% in size
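Inverse agonists were sought by their lowering of basal cAMP reporter luciferase output in HEK293 cells stably carrying constitutively active human GLP-1R, after 24 h compound treatment.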
Numbers without * were called inactive; ? = inconclusive; · = no result given; [ ] = dose if it differs, or a comment. Shown are actives, neighbours in structure and some others; about 5.9% of the full set was active somewhere. The call rests on the fitted dose curve; in most records, active means well fitted curve in the direction sought with a large enough effect; inconclusive means small, poorly fitted or top-dose-only effect, or another doubt; inactive means no such curve, though single readings can be large; an effect the other way counts as inactive or inconclusive. Potency means the concentration at half of the fitted maximal effect.

SMILES | Gal4-VP16 FLuc | GLP1R cytotox | GLP1R ag | RORgamma inh | GLP-1R inv ag
CC(C)(C)c1ccc(C2=NC(C)(C)N(CC(=O)Nc3ccc(F)c(F)c3)C2=O)cc1 | · | 1% | · | · | 11µM*
CC1(C)O[C@H]2O[C@@H]([C@H](O)CON3C(=O)c4ccccc4C3=O)[C@H](O)[C@H]2O1 | 0%[10 µM] | · | · | -33%[10 µM] | ·
O=C(NC(=S)NCc1ccccc1)c1ccccc1F | ? | -17% | 23% | 10µM* | ?
COc1ccc(Nc2nc3ccc(C)cc3nc2-n2nc(C)cc2C)cc1Cl | · | 1% | · | · | 9%
NNC(=O)C1COc2cc3ccccc3cc2O1 (configuration not stated) | -14% | 3% | -5% | -39% | 15%
Cc1cc(C)nc(Nc2cccc(C(F)(F)F)c2)n1 | 5% | 5% | -7% | 10% | -17%
CN1CCN(Cc2c(O)ccc3occ(C(=O)c4ccccc4)c23)CC1 | 0%[0.365 µM] | 3.2µM* | -4% | 5% | -28%
CC[C@@H](C)[C@H](CNC)NC[C@@H](Cc1cccc2ccccc12)NCCc1cccc(C(F)(F)F)c1 | ? | 12% | -7% | 13µM* | -16%
COc1cccc(-c2csc(N3CCN(C(=O)NC45CC6CC(CC(C6)C4)C5)CC3)n2)c1 | 3% | 1% | -10% | -4% | 5µM*
Cc1nn(Cc2c(F)c(F)c(F)c(F)c2F)c(C)c1NC(=O)c1ccc(COc2ccc(Cl)cc2Cl)o1 | -4% | -15% | 1% | ? | 5µM*
C[C@H]1CN=C(N(C)C)N1CCc1ccccc1 | · | ? | 5% | · | 10%
O=S(=O)(Nc1ncccn1)c1ccc(NC(=S)NCCc2ccc(Cl)cc2)cc1 | -14% | -1% | 7% | 7% | 4%
Cc1cccc(/C=c2\s/c(=C\C(=O)C(C)(C)C)[nH]c2=O)c1 | -8% | ? | 1% | 28% | 8.9µM*
Cc1ccc(OCC(=O)Nc2ccccc2C(=O)OCc2cc(=O)n3nc(C4CC4)sc3n2)cc1 | · | -1% | · | · | 8%
COc1ccc(OC)c(-n2c(-c3cc(-c4ccccc4)n[nH]3)n[nH]c2=S)c1 | ? | -20% | 3% | 7.9µM* | 24%
CCn1ccnc1CN(C)Cc1cn[nH]c1-c1ccc(OC)c(F)c1 | 3% | -17% | -3% | 23% | 10µM*
O=C(N/N=C/c1ccc(Cl)cc1Cl)c1ccncc1 | -14% | -1% | 7% | -27% | -3%
O=C(NCC1CC1)c1ccc2c3n(nc2c1)-c1ccccc1CO3 | ? | -4% | 0% | 14µM* | ?
CC1CCCCC1NC(=S)NC(=O)c1ccccc1Br (configuration not stated) | 5µM* | 0% | -5% | 2.8µM* | ?
